In PubChem BioAssay (EPA / NIEHS):
Where “and” joins values, the source holds several entries; their conditions need not be identical. Equal entries are not always repeated. Results filed as inconclusive are left out. The source holds several records for some structures; these can differ, active in one and inactive in another. Calls of active or inactive are those of the source. Rule for the calls, unless noted: active = hit-call score of the fitted dose curve at least 0.9, where 1 is the maximum; inactive = score below 0.9.

How the values were obtained:
[1] = ATG_PBREM_CIS: Attagene CIS-FACTORIAL HepG2 Assay for human Phenobarbital-responsive Enhancer Module (PBREM) (AID 2282955); details: HepG2 PBREM cis-reporter, Attagene multiplexed transcription; actives raise or lower the signal
Method in brief: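 Endogenous transcription factor activity was read from reporter transcripts in transiently transfected human HepG2 liver cells after 24 h dosing. RT-PCR products were fluorescently labelled, HpaI-cut and sized by capillary electrophoresis; activity fitted bidirectionally against DMSO baseline.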

[2] = target: Paired box protein Pax-6 (Homo sapiens) (UniProt P26367); assay: ATG_Pax6_CIS: Attagene CIS-FACTORIAL HepG2 Assay for human Paired Box 6 (PAX6) (AID 2282956); details: HepG2 CIS-FACTORIAL PAX6 reporter transcription, RNA readout; actives raise or lower the signal
Method in brief: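 Read-out is reporter transcript level, measured by RT-PCR with fluorescent primer extension and capillary electrophoresis after 24 h dosing of transfected HepG2 cells. Activity in either direction fitted relative to DMSO control.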

[3] = ATG_PXRE_CIS: Attagene CIS-FACTORIAL HepG2 Assay for human Pregnane X Receptor Element (PXRE) (AID 2282957); details: HepG2 Attagene CIS-FACTORIAL PXRE reporter, mRNA; actives raise or lower the signal
Method in brief: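 After a 24 h chemical incubation, total RNA from transfected HepG2 cells was reverse-transcribed and reporter cDNA amplified, FAM-labeled, HpaI-digested and sized by capillary electrophoresis. DMSO served as baseline for bidirectional curve fitting.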

[4] = ATG_PPRE_CIS: Attagene CIS-FACTORIAL HepG2 Assay for human Peroxisome Proliferator-activated Response Element (PPRE) (AID 2282958); details: HepG2 PPRE cis-element reporter, Attagene transcription factor profiling; actives raise or lower the signal
Method in brief: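 Endogenous PPRE-driven transcription is measured in HepG2 cells carrying transfected multi-reporter constructs. Reporter transcripts are quantified by RT-PCR, HpaI digestion and capillary electrophoresis 24 h after dosing. DMSO baseline, bidirectional fit.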

[5] = ATG_RORE_CIS: Attagene CIS-FACTORIAL HepG2 Assay for human RAR-related Orphan Receptor Element (RORE) (AID 2282959); details: HepG2 Attagene cis-factorial RORE reporter, mRNA; actives raise or lower the signal
Method in brief: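 RORE reporter transcripts reflecting endogenous factor activity were read after 24 h compound exposure of transfected HepG2 cells, using reverse transcription, PCR, fluorescent labelling and capillary electrophoresis sizing. Gain or loss fitted against DMSO.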

[6] = ATG_Sox_CIS: Attagene CIS-FACTORIAL HepG2 Assay for human SRY-box transcription factor (SOX) (AID 2282960); details: HepG2 Attagene cis-factorial SOX reporter, mRNA; actives raise or lower the signal
Method in brief: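 Reporter transcripts, measured by RT-PCR and capillary electrophoresis of labelled fragments, report endogenous SOX transcription factor activity. Transiently transfected human HepG2 cells receive chemical for 24 h; changes in either direction are fitted relative to DMSO.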

[7] = target: Transcription factor Sp1 (Homo sapiens) (UniProt P08047); assay: ATG_Sp1_CIS: Attagene CIS-FACTORIAL HepG2 Assay for human Specificity Protein 1 (Sp1) (AID 2282961); details: HepG2 Sp1 cis-reporter transcription, actives raise or lower the signal
Method in brief: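 Read-out is reporter transcript level, measured by RT-PCR and fluorescent capillary electrophoresis after 24 h chemical treatment. System: transiently transfected HepG2 cells reporting endogenous transcription factor activity; gain or loss fitted against DMSO baseline.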

[8] = ATG_SREBP_CIS: Attagene CIS-FACTORIAL HepG2 Assay for human Sterol Regulatory Element Binding (SREBP) (AID 2282962); details: HepG2 Attagene cis-factorial SREBP reporter, mRNA; actives raise or lower the signal
Method in brief: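 Endogenous SREBP activity read as cis-element-driven reporter transcript in transiently transfected HepG2, 24 h post-dosing; quantified via RT-PCR plus capillary electrophoresis of fluorescent fragments. Gain or loss of signal fitted relative to DMSO baseline.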

[9] = target: Signal transducer and activator of transcription 3 (Homo sapiens) (UniProt P40763); assay: ATG_STAT3_CIS: Attagene CIS-FACTORIAL HepG2 Assay for human Signal Transducer and Activator of Transcription 3 (STAT3) (AID 2282963); details: HepG2, Attagene cis-factorial STAT3 reporter transcription; actives raise or lower the signal
Method in brief: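 Cis-factorial format: endogenous transcription factors in HepG2 drive transfected reporter units. After 24 h treatment, reporter RNA was reverse-transcribed, amplified, FAM-labelled and HpaI-digested before CE analysis; activity scored in both directions against DMSO.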

[10] = ATG_TA_CIS: Attagene CIS-FACTORIAL HepG2 Assay for human TA Basal Promoter (AID 2282964); details: HepG2 Attagene CIS-factorial TA basal promoter reporter; actives raise or lower the signal
Method in brief: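 HepG2 cells transiently transfected with multiplexed cis-promoter reporter units, dosed 24 h. Reporter mRNA measured by RT-PCR, 6-FAM labelling, HpaI digestion and capillary electrophoresis; bidirectional fit versus DMSO baseline, serving as background control.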

[11] = ATG_TCF_b_cat_CIS: Attagene CIS-FACTORIAL HepG2 Assay for human T-Cell-Factor with beta-catenin (TCF/b-cat) (AID 2282965); details: HepG2 TCF/beta-catenin cis-reporter transcription, actives raise or lower the signal
Method in brief: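 Endogenous TCF/LEF activity read as reporter transcript level via RT-PCR and capillary electrophoresis fluorescence in transfected HepG2, 24 h exposure; gain or loss of signal fitted against DMSO controls.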

[12] = ATG_TAL_CIS: Attagene CIS-FACTORIAL HepG2 Assay for human TAL Basal Promoter (AID 2282966); details: HepG2 Attagene cis-factorial TAL promoter reporter; actives raise or lower the signal;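 note: background control endpoint measuring basal TAL promoter reporter mRNA not a specific factor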
Method in brief: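 Basal-promoter background-control endpoint from a multiplexed HepG2 reporter panel. Cells were exposed 24 h, then reporter mRNA was read by RT-PCR/CE fluorescence and fitted in both directions relative to DMSO.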

[13] = ATG_TGFb_CIS: Attagene CIS-FACTORIAL HepG2 Assay for human Transforming Growth Factor (TGF) (AID 2282967); details: HepG2 Attagene CIS TGFb reporter, mRNA transcription; actives raise or lower the signal
Method in brief: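 HepG2 cells transiently transfected with cis-promoter-driven multiplexed reporter units; 24 h compound exposure. Reporter mRNA measured by RT-PCR, 6-FAM labeling, HpaI digestion and capillary electrophoresis; bidirectional fit versus DMSO baseline.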

[14] = ATG_VDRE_CIS: Attagene CIS-FACTORIAL HepG2 Assay for human Vitamin D Receptor Element (VDRE) (AID 2282968); details: HepG2 VDRE cis-reporter transcription, actives raise or lower the signal
Method in brief: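 Measures endogenous factor activity through cis-element-driven reporter transcripts in transiently transfected HepG2. Cells are treated 24 h; reporter mRNA is quantified by RT-PCR and capillary electrophoresis; fitting is bidirectional.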

[15] = target: Nuclear receptor subfamily 1 group I member 3 (Homo sapiens) (UniProt Q14994); assay: ATG_CAR_TRANS: Attagene TRANS-FACTORIAL HepG2 Assay for human Constitutive Androstane Receptor (CAR) (AID 2282969; active = hit-call score of the fitted dose curve at least 0.9, where 1 is the maximum;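 note: activators raise reporter mRNA above DMSO so AC50 marks induction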); details: HepG2 Attagene TRANS-FACTORIAL CAR reporter
Method in brief: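 Signal is reporter mRNA induction relative to DMSO, measured 24 h after dosing by RT-PCR with fluorescent primer extension and capillary electrophoresis. Human HepG2 liver cells carried transiently transfected chimeric NR-Gal4/GAL4-UAS reporter constructs.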

[16] = target: Estrogen receptor (Homo sapiens) (UniProt P03372); assay: ATG_ERa_TRANS: Attagene TRANS-FACTORIAL HepG2 Assay for human Estrogen Receptor alpha (ERa) (AID 2282970; active = hit-call score of the fitted dose curve at least 0.9, where 1 is the maximum); details: HepG2 Attagene TRANS ERa GAL4 reporter, mRNA
Method in brief: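 Gal4-fusion ERa transactivation, measured as reporter transcript level in transiently transfected HepG2 cells. Exposure 24 h; RT-PCR plus capillary electrophoresis with fluorescence detection.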

[17] = target: X-box-binding protein 1 (Homo sapiens) (UniProt P17861); assay: ATG_Xbp1_CIS: Attagene CIS-FACTORIAL HepG2 Assay for human X-box Binding Protein 1 (XBP1) (AID 2282972); details: HepG2 XBP1 cis-element reporter, Attagene multiplex; actives raise or lower the signal
Method in brief: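 Reporter transcripts were quantified by RT-PCR with fluorescent primer extension and capillary electrophoresis after 24 h chemical exposure. Cells: transiently transfected HepG2 carrying cis-regulated reporter constructs; data fitted bidirectionally relative to DMSO.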

[18] = target: Androgen receptor (Homo sapiens) (UniProt P10275); assay: ATG_AR_TRANS: Attagene TRANS-FACTORIAL HepG2 Assay for human Androgen Receptor (AR) (AID 2282973; active = hit-call score of the fitted dose curve at least 0.9, where 1 is the maximum); details: HepG2 Attagene TRANS-FACTORIAL AR reporter transcription
Method in brief: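 HepG2 cells transiently transfected with AR-Gal4 chimera and GAL4-UAS reporter units; chemical exposure 24 h. Reporter mRNA quantified by RT-PCR with fluorescent labelling and capillary electrophoresis; gain-of-signal fitted against DMSO.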

[19] = ATG_M_19_TRANS: Attagene TRANS-FACTORIAL HepG2 Assay for M19 Transcription Factor (Internal Marker) (AID 2282974; active = hit-call score of the fitted dose curve at least 0.9, where 1 is the maximum); details: HepG2 Attagene TRANS-FACTORIAL M19 internal marker reporter
Method in brief: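 Background-control readout: after 24 h chemical exposure of transfected HepG2 carrying GAL4-driven reporter units, RNA was reverse-transcribed, amplified, fluorescently labeled and sized by capillary electrophoresis; gain-of-signal fit against DMSO.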

[20] = target: Steroid hormone receptor ERR1 (Homo sapiens) (UniProt P11474); assay: ATG_ERRa_TRANS: Attagene TRANS-FACTORIAL HepG2 Assay for human Estrogen-Related Receptor alpha (ERRa) (AID 2282971; active = hit-call score of the fitted dose curve at least 0.9, where 1 is the maximum); details: HepG2 Attagene TRANS reporter, ERRa transactivation
Method in brief: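 HepG2 cells transiently transfected with GAL4-UAS reporter units and chimeric NR-Gal4 constructs; after 24 hour compound incubation, reporter mRNA quantified by RT-PCR, fluorescent labelling and capillary electrophoresis, gain of signal versus DMSO.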

Measured: AC50

Transcription factor Sp1 (Homo sapiens), sequence (P08047 whole entry, looked up): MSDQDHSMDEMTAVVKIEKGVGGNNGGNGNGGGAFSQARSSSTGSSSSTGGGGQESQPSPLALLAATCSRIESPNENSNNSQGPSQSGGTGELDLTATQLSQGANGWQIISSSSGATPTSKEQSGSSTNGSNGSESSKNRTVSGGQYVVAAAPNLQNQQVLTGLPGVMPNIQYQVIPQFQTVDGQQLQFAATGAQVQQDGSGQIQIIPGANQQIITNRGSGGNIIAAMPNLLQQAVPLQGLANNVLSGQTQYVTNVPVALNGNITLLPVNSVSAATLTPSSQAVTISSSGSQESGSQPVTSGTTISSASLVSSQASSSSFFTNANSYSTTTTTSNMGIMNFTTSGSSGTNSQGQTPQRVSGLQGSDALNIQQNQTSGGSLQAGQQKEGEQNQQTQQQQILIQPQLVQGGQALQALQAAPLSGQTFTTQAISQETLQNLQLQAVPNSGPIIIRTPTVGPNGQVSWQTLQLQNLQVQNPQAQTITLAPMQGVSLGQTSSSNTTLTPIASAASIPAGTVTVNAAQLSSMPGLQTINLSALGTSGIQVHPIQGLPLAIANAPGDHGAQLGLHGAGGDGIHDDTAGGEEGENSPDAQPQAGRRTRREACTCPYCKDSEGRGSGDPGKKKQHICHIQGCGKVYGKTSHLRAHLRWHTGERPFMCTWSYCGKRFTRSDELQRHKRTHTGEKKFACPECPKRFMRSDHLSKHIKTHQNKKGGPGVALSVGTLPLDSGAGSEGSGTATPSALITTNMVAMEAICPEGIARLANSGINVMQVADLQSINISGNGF
Nuclear receptor subfamily 1 group I member 3 (Homo sapiens), sequence (Q14994 whole entry, looked up, the tested form may be a part): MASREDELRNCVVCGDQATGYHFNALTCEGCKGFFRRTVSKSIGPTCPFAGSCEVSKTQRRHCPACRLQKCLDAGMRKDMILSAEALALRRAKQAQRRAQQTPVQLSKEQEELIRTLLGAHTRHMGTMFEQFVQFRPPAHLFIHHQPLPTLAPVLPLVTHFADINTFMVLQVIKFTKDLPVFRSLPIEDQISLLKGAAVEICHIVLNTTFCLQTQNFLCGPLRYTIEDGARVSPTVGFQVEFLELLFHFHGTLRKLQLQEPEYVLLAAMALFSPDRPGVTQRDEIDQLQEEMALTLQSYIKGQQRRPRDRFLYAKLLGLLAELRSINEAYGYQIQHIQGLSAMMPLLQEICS
Signal transducer and activator of transcription 3 (Homo sapiens), sequence (P40763 whole entry, looked up): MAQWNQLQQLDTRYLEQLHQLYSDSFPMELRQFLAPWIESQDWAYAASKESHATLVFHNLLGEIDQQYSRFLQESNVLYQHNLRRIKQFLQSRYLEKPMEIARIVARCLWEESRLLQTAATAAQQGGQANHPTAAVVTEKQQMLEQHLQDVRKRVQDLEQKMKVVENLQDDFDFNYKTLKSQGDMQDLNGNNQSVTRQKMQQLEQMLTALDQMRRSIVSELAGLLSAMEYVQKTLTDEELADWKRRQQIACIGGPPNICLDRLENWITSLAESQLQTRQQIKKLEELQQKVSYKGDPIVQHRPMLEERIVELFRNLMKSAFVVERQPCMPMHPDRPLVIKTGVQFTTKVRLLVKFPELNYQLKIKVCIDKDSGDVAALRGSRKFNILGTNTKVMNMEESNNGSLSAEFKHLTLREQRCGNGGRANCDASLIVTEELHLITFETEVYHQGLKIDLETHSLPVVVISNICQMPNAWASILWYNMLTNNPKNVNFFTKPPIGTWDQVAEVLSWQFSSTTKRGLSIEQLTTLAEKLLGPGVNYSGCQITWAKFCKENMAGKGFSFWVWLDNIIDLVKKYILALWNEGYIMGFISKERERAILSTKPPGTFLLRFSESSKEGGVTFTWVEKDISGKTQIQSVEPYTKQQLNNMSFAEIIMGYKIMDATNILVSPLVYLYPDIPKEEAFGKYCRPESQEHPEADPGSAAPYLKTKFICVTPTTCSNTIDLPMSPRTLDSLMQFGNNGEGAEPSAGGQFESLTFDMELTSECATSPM
Paired box protein Pax-6 (Homo sapiens), sequence (P26367 whole entry, looked up): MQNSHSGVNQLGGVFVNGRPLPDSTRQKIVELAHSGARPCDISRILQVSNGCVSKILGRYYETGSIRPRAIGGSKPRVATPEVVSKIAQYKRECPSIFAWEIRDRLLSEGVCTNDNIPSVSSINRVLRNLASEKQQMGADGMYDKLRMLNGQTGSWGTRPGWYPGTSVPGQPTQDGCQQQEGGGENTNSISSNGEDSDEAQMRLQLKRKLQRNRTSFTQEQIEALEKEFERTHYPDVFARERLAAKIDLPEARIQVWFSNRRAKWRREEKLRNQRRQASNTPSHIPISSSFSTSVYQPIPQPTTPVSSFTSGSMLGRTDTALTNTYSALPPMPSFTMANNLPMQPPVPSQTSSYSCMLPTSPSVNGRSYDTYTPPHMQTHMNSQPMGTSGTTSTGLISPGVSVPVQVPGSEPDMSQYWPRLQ
Steroid hormone receptor ERR1 (Homo sapiens), sequence (P11474 whole entry, looked up, the tested form may be a part): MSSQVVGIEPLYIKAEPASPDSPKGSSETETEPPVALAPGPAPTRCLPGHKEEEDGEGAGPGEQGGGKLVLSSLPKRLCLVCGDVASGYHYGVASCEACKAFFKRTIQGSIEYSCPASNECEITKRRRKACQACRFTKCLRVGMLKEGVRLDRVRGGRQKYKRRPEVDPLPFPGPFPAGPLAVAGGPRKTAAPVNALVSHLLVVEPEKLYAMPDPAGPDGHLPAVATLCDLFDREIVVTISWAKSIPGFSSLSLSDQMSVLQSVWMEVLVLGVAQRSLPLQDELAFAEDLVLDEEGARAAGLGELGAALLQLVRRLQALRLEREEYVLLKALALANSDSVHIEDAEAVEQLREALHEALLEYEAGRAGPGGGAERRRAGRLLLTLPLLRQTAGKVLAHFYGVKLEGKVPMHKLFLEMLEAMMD
X-box-binding protein 1 (Homo sapiens), sequence (P17861 whole entry, looked up): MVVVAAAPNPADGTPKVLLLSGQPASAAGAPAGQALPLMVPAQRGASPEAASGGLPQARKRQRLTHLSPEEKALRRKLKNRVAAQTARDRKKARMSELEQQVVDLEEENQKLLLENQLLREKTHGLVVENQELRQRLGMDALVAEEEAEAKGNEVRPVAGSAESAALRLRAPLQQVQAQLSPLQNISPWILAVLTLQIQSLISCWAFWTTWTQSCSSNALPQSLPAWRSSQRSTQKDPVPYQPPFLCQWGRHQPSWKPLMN
Estrogen receptor (Homo sapiens), sequence (P03372 whole entry, looked up, the tested form may be a part): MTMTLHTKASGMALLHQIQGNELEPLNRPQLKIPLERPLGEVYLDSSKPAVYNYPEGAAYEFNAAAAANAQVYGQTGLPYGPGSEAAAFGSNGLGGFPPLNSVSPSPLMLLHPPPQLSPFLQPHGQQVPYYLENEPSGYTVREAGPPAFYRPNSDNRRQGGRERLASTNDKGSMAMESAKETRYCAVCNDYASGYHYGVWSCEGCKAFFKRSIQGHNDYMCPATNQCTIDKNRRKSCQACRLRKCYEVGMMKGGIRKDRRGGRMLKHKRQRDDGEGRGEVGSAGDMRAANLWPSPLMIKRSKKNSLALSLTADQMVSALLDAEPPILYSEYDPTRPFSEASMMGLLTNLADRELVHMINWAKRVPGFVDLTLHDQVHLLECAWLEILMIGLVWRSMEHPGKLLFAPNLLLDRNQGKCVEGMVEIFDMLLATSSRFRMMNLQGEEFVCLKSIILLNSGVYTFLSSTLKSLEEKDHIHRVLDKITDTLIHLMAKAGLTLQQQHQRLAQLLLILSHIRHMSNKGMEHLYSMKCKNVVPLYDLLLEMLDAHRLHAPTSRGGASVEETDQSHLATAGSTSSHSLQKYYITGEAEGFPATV
Androgen receptor (Homo sapiens), sequence (P10275 whole entry, looked up, the tested form may be a part): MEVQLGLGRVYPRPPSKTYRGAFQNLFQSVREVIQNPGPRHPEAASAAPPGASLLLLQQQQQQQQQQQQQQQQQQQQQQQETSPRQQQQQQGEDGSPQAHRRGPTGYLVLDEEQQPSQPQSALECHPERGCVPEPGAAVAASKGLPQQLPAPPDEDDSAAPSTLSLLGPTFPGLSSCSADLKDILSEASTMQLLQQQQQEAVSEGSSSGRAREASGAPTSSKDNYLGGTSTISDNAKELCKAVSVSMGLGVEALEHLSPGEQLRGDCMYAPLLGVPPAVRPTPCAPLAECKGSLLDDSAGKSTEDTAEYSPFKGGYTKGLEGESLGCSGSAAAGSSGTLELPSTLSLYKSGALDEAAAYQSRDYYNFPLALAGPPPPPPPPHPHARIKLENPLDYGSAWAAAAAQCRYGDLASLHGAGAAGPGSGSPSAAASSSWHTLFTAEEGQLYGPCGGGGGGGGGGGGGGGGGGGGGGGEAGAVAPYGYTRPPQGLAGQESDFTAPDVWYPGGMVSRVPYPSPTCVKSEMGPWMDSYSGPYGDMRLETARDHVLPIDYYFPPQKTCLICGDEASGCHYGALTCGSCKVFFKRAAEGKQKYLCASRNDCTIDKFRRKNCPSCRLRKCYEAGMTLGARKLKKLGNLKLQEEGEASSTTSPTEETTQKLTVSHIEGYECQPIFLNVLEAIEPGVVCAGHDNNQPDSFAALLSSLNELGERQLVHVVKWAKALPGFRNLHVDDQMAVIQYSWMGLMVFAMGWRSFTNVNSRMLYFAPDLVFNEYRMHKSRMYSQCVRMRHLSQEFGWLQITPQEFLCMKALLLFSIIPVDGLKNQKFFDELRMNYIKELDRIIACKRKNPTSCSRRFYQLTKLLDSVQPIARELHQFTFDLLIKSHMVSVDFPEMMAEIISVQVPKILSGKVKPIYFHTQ

CCOC(=O)C(Cl)Cc1cc(-n2nc(C)n(C(F)F)c2=O)c(F)cc1Cl (centres undefined)
active: [3] 39.8 µM
not listed: [18] | [19] | [20]
inactive: all other assays above

CNC(=S)S
active: [3] 80 µM | [11] 168 µM
inactive: [1] | [2] | [3] | [6] | [7] | [8] | [9] | [10] | [11] | [12] | [13] | [14] | [15] | [17]

CCOC(=O)CC(SP(=S)(OC)OC)C(=O)OCC (centres undefined)
active: [2] 100 µM | [3] 2.27 µM and 12.2 µM | [4] 83.1 µM and 32.5 µM | [5] 150 µM | [12] 0.00921 µM | [14] 20.2 µM and 29.4 µM | [16] 68 µM and 32.4 µM | [17] 100 µM
inactive: [1] | [2] | [5] | [7] | [8] | [9] | [10] | [11] | [12] | [13] | [15] | [17] | [18] | [19]

CCCCNC(=O)OCC#CI
inactive: [1] | [2] | [4] | [5] | [7] | [8] | [9] | [10] | [11] | [12] | [13] | [14] | [15] | [16] | [20] | [17]
active: [1] 25.9 µM | [2] 32.7 µM | [3] 48.6 µM and 1.56 µM and 1.73 µM | [4] 26.3 µM | [5] 27.3 µM | [7] 31.9 µM | [9] 60.2 µM | [10] 27.7 µM | [11] 26.8 µM | [13] 25.4 µM | [14] 37 µM | [16] 25.4 µM | [17] 45.5 µM

CCCN(CCC)c1c([N+](=O)[O-])cc(S(N)(=O)=O)cc1[N+](=O)[O-]
inactive: [1] | [2] | [4] | [5] | [7] | [8] | [9] | [10] | [11] | [12] | [13] | [14] | [15] | [16] | [20] | [17] | [19]
active: [1] 2.2 µM | [3] 302 nM and 134 nM and 567 nM | [14] 915 nM and 1.14 µM
